HPGD inh – blocks human HPGD enzyme activity | purified HPGD, NADH fluorescence kinetic, PGE2 substrate | Potency, µM, actives largely listed as inhibitors | actives 4.3% (n = 150,000) | P15428
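20 nM HPGD preincubated 15 min at room temperature with compound in 50 mM Tris-HCl pH 8, 0.01% Tween 20. Started with 1 mM NAD+ and 30 uM prostaglandin E2; NADH fluorescence (360/450 nm) read 5 times over 30-s intervals, last minus first.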
PNC inhibitor – inhibitors of perinucleolar compartment assembly; actives 3.1% (n = 140,000); activity change (PNC), negative = inhibition, % at 10 µM; AID 2417; PC3M PTB-GFP, PNC prevalence imaging, 16 h; hits give low values;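 active means readout at or below -70, meaning at least 70% loss of cells showing the perinucleolar compartment, a nuclear body marking cancer cells; inconclusive means readout between -30 and a set limit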
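PC3M cells stably expressing PTB-GFP, 750–1000 cells/well, treated 16 h at 37 °C with compound (23 nl of library stock), in duplicate. After paraformaldehyde fixation and Hoechst stain, imaged at 20x; PNC prevalence scored by image analysis.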
HTT cytoprotect – protects HTT-Q103 PC12 cells, measured by ATP; PC12 HTT-Q103 induced, cytoprotection, ATP luminescence, 40 h; Potency, µM (series often up to 56.4 µM), hits mostly activators; actives 0.14% (n = 230,000); AID 1471; active means well fitted curve in the direction sought with a large enough effect; inconclusive means small, poorly fitted or top-dose-only effect, or another doubt; inactive means no such curve, though single readings can be large; an effect the other way counts as inactive or inconclusive; further: nearly all actives have a fitted effect of over 45% in size
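PC12 cells stably carrying ecdysone-inducible Htt exon 1 (Q103)–GFP were induced with 100 nM tebufenozide (final) alongside library compounds in a dose series. Cytoprotection was scored as retained ATP by ATPlite luminescence.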
RGS12 GoLoco inh – inhibitors of human Gai1-RGS12 GoLoco interaction (red fluorophore); Gai1:RGS12 GoLoco peptide FP, rhodamine, 10 min; P63096; AID 880; Potency, µM (doses to about 61.6 µM), actives largely listed as inhibitors; actives 0.44% (n = 230,000); active means well fitted inhibition curve with a large enough effect, not every such curve was filed as active; inactive means no such curve, though single readings can be large or run the other way; further: nearly all actives have a fitted effect of over 30% in size
ALDH1A1 inh – inhibitors of human aldehyde dehydrogenase 1A1; actives 7.3% (n = 220,000); Purified ALDH1A1, NADH fluorescence, propionaldehyde substrate; P00352; Potency, µM (series often up to 75.3 µM), usual class: inhibitors; AID 1030
Target sequence (P00352 whole entry, looked up): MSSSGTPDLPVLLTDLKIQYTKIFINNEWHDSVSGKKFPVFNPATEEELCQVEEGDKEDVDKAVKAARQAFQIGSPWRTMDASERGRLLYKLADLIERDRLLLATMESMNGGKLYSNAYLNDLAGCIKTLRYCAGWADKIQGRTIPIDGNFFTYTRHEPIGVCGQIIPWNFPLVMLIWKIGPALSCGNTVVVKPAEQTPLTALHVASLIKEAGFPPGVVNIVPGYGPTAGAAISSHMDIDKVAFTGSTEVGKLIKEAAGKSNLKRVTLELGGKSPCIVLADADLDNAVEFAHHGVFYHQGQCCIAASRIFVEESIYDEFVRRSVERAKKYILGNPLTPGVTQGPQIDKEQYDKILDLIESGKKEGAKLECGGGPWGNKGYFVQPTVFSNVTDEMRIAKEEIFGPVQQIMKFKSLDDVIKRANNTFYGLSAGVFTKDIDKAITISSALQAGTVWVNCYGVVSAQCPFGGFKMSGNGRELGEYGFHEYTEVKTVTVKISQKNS
HttQ103 aggreg – mutant huntingtin aggregation inhibition | PC12 HttQ103-GFP aggregates, Acumen cytometry, 40 h | Potency, µM (series often up to 46.1 µM), most hits filed as inhibitors | actives 1.1% (n = 220,000); active means well fitted curve in the direction sought with a large enough effect; inconclusive means small, poorly fitted or top-dose-only effect, or another doubt; inactive means no such curve, though single readings can be large; an effect the other way counts as inactive or inconclusive; further: nearly all actives have a fitted effect of over 60% in size
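PC12 cells with ecdysone-inducible HTT exon1 Q103-GFP, induced by 100 nM tebufenozide, given compounds in a concentration series. GFP aggregates (1–25 um, 6 SD above background) counted in lysates by laser-scanning cytometry, 488 nm excitation.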
Each line names hits and unclear results; the compound was inactive in the other large screens; ! = repeats disagree. Only some compounds are listed: those with a hit (about 11% of all), similar ones and a draw of the others. Unless noted, the call rests on the fitted dose curve; in most records, active means well fitted inhibition curve with a large enough effect (not every such curve was filed as active); inconclusive means small, poorly fitted or top-dose-only effect, or another doubt; inactive means no such curve, though single readings can be large or run the other way.

CCCNC(=O)Cn1c(=O)/c(=C\c2ccc(-c3cccc([N+](=O)[O-])c3)o2)s/c1=C\C(=O)C(C)(C)C	PNC inhibitor inconclusive, ALDH1A1 inh inconclusive
N#C/C(=C/c1ccc(N2CCOCC2)o1)C(=O)NC1CCCCC1	ALDH1A1 inh 6.31µM (no result: HPGD inh, PNC inhibitor)
COCCNC(=S)Nc1ccc(Cl)c(Cl)c1	none (no result: HPGD inh, PNC inhibitor)
C[C@H](N)C(=O)OC(C)(C)Cc1ccc(Cl)cc1	none (no result: HPGD inh, PNC inhibitor, RGS12 GoLoco inh, ALDH1A1 inh, HttQ103 aggreg)
COc1ccc(NC(=O)CC(c2ccc(F)cc2)c2ccc(OC(C)C)cc2)cc1 (centres undefined)	ALDH1A1 inh 0.199µM
CCCC(=O)N1CCN(c2ccc(NC(=O)c3ccc([N+](=O)[O-])o3)cc2Cl)CC1	HTT cytoprotect inconclusive, ALDH1A1 inh 18µM, HttQ103 aggreg inconclusive (no result: HPGD inh, PNC inhibitor)
O=C(O)C1C2C=CC(O2)C1C(=O)Nc1ccccc1C(F)(F)F (centres undefined)	ALDH1A1 inh 14.1µM
OC(COC(c1ccc(Cl)cc1)c1ccc(Cl)cc1)CN1CCN(c2ccccn2)CC1 (centres undefined)	HttQ103 aggreg 32µM
Cc1ccc2c(c1)S/C(=C/c1ccc[n+](C)c1)N2CCO	RGS12 GoLoco inh 8.91µM (no result: HPGD inh, PNC inhibitor)
O=c1c(-c2cccs2)nc2cncnc2n1Cc1ccc(F)cc1	ALDH1A1 inh inconclusive (no result: HPGD inh, PNC inhibitor, HttQ103 aggreg)
CC(=O)/C(CN1CCCCC1)=N\O	PNC inhibitor inconclusive, ALDH1A1 inh 3.5µM, HttQ103 aggreg inconclusive
O=C(N1CCOCC1)C1(c2ccccc2)CCCCC1	PNC inhibitor -105
Cc1cc(C)n(-c2nnc3n2N=C(c2ccccc2)CS3)n1	PNC inhibitor -135.3, ALDH1A1 inh inconclusive
CCCCN1C(=O)CCC(C(=O)O)C1c1ccccc1 (centres undefined)	PNC inhibitor -102
c1ccc(SC(Sc2ccccc2)c2ccc3c(c2)OCO3)cc1	none (no result: PNC inhibitor, HttQ103 aggreg)
CCOc1ccc(-n2c(C)cc(C(=O)CCl)c2C)cc1	ALDH1A1 inh 0.112µM (no result: HPGD inh, PNC inhibitor)
c1ccc(Nc2ncncc2-c2ccc3c(c2)OCO3)cc1	none (no result: HPGD inh, PNC inhibitor, HttQ103 aggreg)
CCOc1ccc(C2C(C(=O)c3ccco3)=C(O)C(=O)N2Cc2cccnc2)cc1OC (centres undefined)	ALDH1A1 inh 25µM
CC(C)(C)c1ccc([C@@H](O)CCCN2CCC(C(O)(c3ccccc3)c3ccccc3)CC2)cc1	HTT cytoprotect inconclusive (no result: PNC inhibitor, HttQ103 aggreg)
COc1ccc(Cl)cc1NC(=O)CN(C)CC(=O)Nc1ccccc1N1CCOCC1	none (no result: HPGD inh, PNC inhibitor)
CN=C(NC1CCCCC1)c1ccc(Cl)cc1	PNC inhibitor -102.7 (no result: HTT cytoprotect)
C=CCn1c(NC(=O)c2ccc(Br)o2)c(C(=O)OCC)sc1=S	HPGD inh 15.8µM, ALDH1A1 inh 3.55µM
COc1ccc(-c2nc3cnc(N(C)C)nc3n(C3CC3)c2=O)cc1	ALDH1A1 inh inconclusive (no result: HPGD inh, PNC inhibitor, HttQ103 aggreg)
COc1cc(O)c(C(=O)/C=C/c2ccccc2)c(OC)c1	RGS12 GoLoco inh 25µM! (no result: PNC inhibitor)
O=Cc1ccsc1B(O)O	none (no result: PNC inhibitor, HttQ103 aggreg)
O=C(CSc1nnnn1-c1ccccc1)Nc1ncc2c(n1)CC(c1ccco1)CC2=O (centres undefined)	ALDH1A1 inh 5.01µM
COc1cccc(Nc2ncc3nc(CCc4ccccc4)c(=O)n(CCC#N)c3n2)c1	HPGD inh inconclusive (no result: PNC inhibitor, HttQ103 aggreg)
COc1cc(C)ccc1OCCOc1c(Cl)cc(Cl)cc1Cl	PNC inhibitor inconclusive (no result: HPGD inh, RGS12 GoLoco inh)
Cc1ccc(N(CC(O)COCc2ccco2)S(=O)(=O)c2ccc(C)cc2)cc1 (centres undefined)	ALDH1A1 inh 3.2µM, HttQ103 aggreg inconclusive
CC/C=C\C/C=C\C/C=C\CCCCCCCCCCCC(=O)O	ALDH1A1 inh 22.4µM! (no result: PNC inhibitor, HttQ103 aggreg)

Screening data deposited in PubChem by National Center for Advancing Translational Sciences (NCATS).
